Screening data (PubChem)
Pf growth 48h: Primary qHTS for delayed death inhibitors of the malarial parasite plastid, 48 hour incubation; P. falciparum luciferase growth in erythrocytes, 48 h; Potency, µM (doses to about 28.7 µM), without a hit: at the highest dose activity change, negative = inhibition, hits mostly inhibitors; 310,000 compounds, 5.9% hits; AID 504832, 2011; note: % is set by controls: 0 for no effect and ±100 for the full control effect
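Luciferase-expressing P. falciparum in infected erythrocytes (2% hematocrit, 0.1% parasitemia final) in RPMI 1640/0.5% Albumax were exposed to compound for 48 hours at 37 C, 5% CO2; growth read as luminescence.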
Pf growth 96h: Primary qHTS for delayed death inhibitors of the malarial parasite plastid, 96 hour incubation. Potency, µM (top dose mostly 28.7 µM), for the others: at the highest dose activity change, negative = inhibition, most hits filed as inhibitors. 320,000 compounds, 6.9% hits. P. falciparum luciferase reporter growth, 96 h. AID 504834, 2011; note: % is set by controls: 0 for no effect and ±100 for the full control effect
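Two-generation exposure (96 h) targets delayed-death phenotype. Reporter parasites carrying integrated firefly luciferase, in red cells at 2% hematocrit and 0.05% parasitemia final, kept at 37 C, 5% CO2; luminescence loss indicates inhibition.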
HCV inh: qHTS Assay for Inhibitors of Hepatitis C Virus (HCV); Huh7.5.1 HCVcc-Cre infection, luciferase reporter, 44 h; Potency, µM (top dose mostly 41.8 µM), for inactives: at the highest dose activity change, negative = inhibition, hits mostly inhibitors; 340,000 compounds, 3.4% hits; AID 651820, 2012; note: % is set by controls: 0 for no effect and ±100 for the full control effect
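HCVcc-Cre virus at an moi near 0.5 was added right after compound to cells cultured 4 h from seeding (1,000 cells/well). Luciferase activity was determined 44 h later, 15 min after substrate addition at RT.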
NS1 function inh: qHTS Assay for Inhibitors of Influenza NS1 Protein Function. Potency, µM (titrated, usually from 46.1 µM), without a hit: at the top dose activity, positive = more growth. 270,000 compounds, 0.4% hits. AID 2326, 2010; calls by dose curve; note: actives are rising curves; nearly all actives have a fitted effect of over 50% in size
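Compounds were scored for reversing the slow growth caused by influenza A NS1 in S. cerevisiae, measured by optical density at 600 nm. Assay medium contained 2% galactose at pH 6.0; NS1-free yeast of the same strain were the positive control.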
Vaccinia Venus: qHTS for Stage-Specific Inhibitors of Vaccinia Orthopoxvirus: Venus Reporter Primary qHTS | Potency, µM (top dose mostly 36.5 µM), inactives show at the highest dose activity change, negative = inhibition, most hits filed as inhibitors | Vaccinia virus Venus reporter expression, fluorescence | 330,000 compounds, 0.46% hits | AID 720580, 2013; calls by dose curve; tested in A549 cells; note: % is set by controls: 0 for no effect and ±100 for the full control effect; nearly all actives have a fitted effect of over 30% in size
VACV mCherry inh: qHTS for Stage-Specific Inhibitors of Vaccinia Orthopoxvirus: mCherry Reporter Primary qHTS. 310,000 compounds, 0.63% hits. Vaccinia virus mCherry reporter infection, fluorescence. Potency, µM (titrated, usually from 36.5 µM), inactives show at the top dose activity change, negative = inhibition, most hits filed as inhibitors; calls by dose curve; tested in A549 cells; note: % is set by controls: 0 for no effect and ±100 for the full control effect; nearly all actives have a fitted effect of over 35% in size
* = called active by the depositor; i = inactive; u = inconclusive; x = not tested or not shown; [ ] = another dose, or the depositor's remark. Hits are enriched below; roughly 11% of the tested compounds scored in any of these assays. Unless noted, calls come from the whole dose curve; as a rule, active = well fitted inhibition curve with a large enough effect; inconclusive = small, poorly fitted or top-dose-only effect, or another doubt; inactive = no such curve, though single readings can be large or run the other way. Potency is the fitted concentration of half-maximal effect.

SMILES	Pf growth 48h	Pf growth 96h	HCV inh	NS1 function inh	Vaccinia Venus	VACV mCherry inh
CCN1CCN(C(=O)c2ccccc2N(Cc2ccccc2)S(=O)(=O)c2ccc(C)cc2)CC1	x	15µM*	u	-1%	x	x
Cc1ccc(C(C(=O)NC2CCCCC2)N(Cc2cccnc2)C(=O)C2COc3ccccc3O2)o1 (stereo not given)	5.2µM*	-3%	-5%	-36%	-15%	0%
Cn1c(N=Nc2ccccc2)nc2ccccc21	0.74µM*	0.26µM*	u	-47%	-5%	i
CC(C(=O)Nc1cccc([N+](=O)[O-])c1)N(c1ccccc1)S(C)(=O)=O (stereo not given)	-1%	21%	7%	1%	-22%	-7%
O=C(c1ccco1)N1N=C(c2cccs2)CC1c1ccc(F)cc1 (stereo not given)	x	0.83µM*	u	-4%	x	x
Cc1cc(C)n(-c2ccc(NC(=O)C3CCCCN3C(=O)c3ccoc3)cc2)n1 (stereo not given)	-5%	9.3µM*	-18%	16%	-14%	0%
COc1ccc(Nc2nc(Nc3ccc(OC)cc3)nc(-n3[nH]c(=O)c(C)c3C)n2)cc1	2.6µM*	x	10µM*	23%	-28%	u
O=C(O)c1ccccc1-c1nc2ccccc2c(=O)n1O	-20%	u	17%	x	-16%	-12%
COc1ccc(C(C)=O)cc1COc1ccccc1[N+](=O)[O-]	5%	8%	6.3µM*	x	-13%	i
CC(C)n1c(=O)n(CC(=O)NCC2CCCO2)c(=O)c2c3c(sc21)COC(C)(C)C3 (stereo not given)	-4%	u	9%	14%	x	x
O=C(COC(=O)CCS(=O)(=O)c1ccccc1)Nc1ccccc1	5%	-21%	19%	x	x	x
CCC(C)c1ccc(O)c(NC(=O)c2ncn[nH]2)c1 (stereo not given)	10%	3.3µM*	u	-53%	-3%	-15%
O=C(O)Cc1ccc2oc(-c3ccccn3)nc2c1	-1%	23%	10%	11%	x	x
COc1ccccc1Cn1nnc2c(=O)[nH]c(C3CCN(C(=O)c4ccc(F)cc4)CC3)nc21	12µM*	-21%	5%	3%	-4%	-6%
C=CC[n+]1c(-c2ccc(Cl)cc2Cl)csc1Nc1c(C)n(C)n(-c2ccccc2)c1=O	u	u	13µM*	-32%	u	u
Cc1ccccc1NCc1ccc([N+](=O)[O-])s1	11%	u	-17%	-15%	-11%	i
O=C(CCc1nc2ccccc2c(=O)[nH]1)OCc1ccc(-c2ccccc2)cc1	2%	15%	23%	23%	-10%	-12%
O=C(NCCN1CCOCC1)c1cc(-c2ccco2)on1	39%	101%	-25%	-4%	-7%	-17%
COc1ccccc1/C=C1\SC(=S)N(N2C(=O)CCCC2=O)C1=O	3%	-54%[1.15 µM]	18%	-18%	-15%	-7%
O=C1c2ccccc2C(=Nc2ccccc2)C1c1cccc(Br)c1 (stereo not given)	u	4.1µM*	1%	4%	x	x
COCCCNC(=O)CN(c1cc(C(F)(F)F)ccc1Cl)S(C)(=O)=O	18%	2%	0%	9%	x	x
CCn1c(COc2ccccc2C)nnc1SCC(=O)N1CCCCC1	u	7.4µM*	5%	4%	x	x
COc1cc(-c2nn3c(-c4ccccn4)nnc3s2)cc(OC)c1OC	20%	-10%	x	3%	x	x
COC(=O)c1cc(O)cc(OC)c1Oc1cc(C)cc(O)c1C(=O)O	2.6µM*	-4%	14%	0%	u	u
CCCC[n+]1ccn(C2=C([O-])c3ccccc3C(=O)/C2=N\S(=O)(=O)c2ccc(Br)cc2)c1	3.3µM*	u	10µM*	14%	98%	u
SMILES	Pf growth 48h	Pf growth 96h	HCV inh	NS1 function inh	Vaccinia Venus	VACV mCherry inh
Cc1ccc(CN2CCSc3ccc(C(=O)NC4CCN(Cc5ccccc5)CC4)cc32)cc1	u	11%	8.9µM*	x	-19%	-15%
CCc1nc(N)nc(N)c1-c1ccc(Cl)c([N+](=O)[O-])c1	x	x	u	x	0.28µM*	-15%
Cc1cccc(Nc2nc(N)nc(CN3CCN(Cc4ccc5c(c4)OCO5)CC3)n2)c1	u	13µM*	-27%	-14%	x	x
COc1ccc(C(=O)Nc2ccccc2N2CCOCC2)cc1S(=O)(=O)N1CCOCC1	5.9µM*	1.9µM*	2%	x	x	x
CC(C)(O)C#Cc1ccc(C(=O)N2CCN(c3ccc(F)cc3)CC2)cc1	12%	u	-14%	x	-17%	-12%
Cc1ccc(NC(=O)C[n+]2ccn(C3=C([O-])c4ccccc4C3=O)c2)cc1	33%	-4%	-15%	-1%	-8%	-1%
CCOc1ccccc1-c1nc(-c2ccc(-c3ccccc3)nc2OCC)no1	x	x	x	x	-12%	-4%
Cc1cc(N2C(=O)c3ccc(C(=O)Nc4ccc(CC(=O)O)cc4)cc3C2=O)no1	-10%	1.9µM*	22%	5%	-17%	-18%
Cc1cc(SCC#N)n2nc(C)c(-c3ccccc3)c2n1	-10%	193%	u	-60%	-27%	u
COc1ccc(OCc2cc(C(=O)NCCCc3ccccc3)no2)c(Cl)c1	u	9.3µM*	-16%	-35%	u	u
Cc1nn(C)cc1C(C)NC(=O)c1cc(COc2cccc3cnccc23)on1 (stereo not given)	5%	u	u	0%	-20%	-20%
CC(=O)c1c(C)[nH]c(C(=O)OCC(=O)N(C)c2c(N)n(Cc3ccccc3)c(=O)[nH]c2=O)c1C	-14%	2%	-13%	x	-6%	i
COc1ccc(C(=O)CSc2cc(C)[nH]c(=O)n2)cc1	17%	124%	1%	0%	x	x
CC1CCN(CCCNC(=O)c2ccc(Cn3c(=S)[nH]c4ccc(Br)cc4c3=O)cc2)CC1	13µM*	16%	x	x	x	x
c1ccc2c(CN3CCCCCC3)c[nH]c2c1	45%	-18%	-29%	-37%	x	x
O=C(CCn1nnc2ccccc21)Nc1nnc(COc2ccc(F)cc2)s1	-4%	9.3µM*	-7%	13%	x	x
N#Cc1ccc(C23CC4(C2)[C@H](CN(Cc2ccc(C(F)(F)F)cc2)[C@@H]4c2ccccc2)C3c2ccccc2)cc1 (stereo not given in full)	u	u	2%	7%	-5%	i
O=C(CN1C(=O)NC2(CCCCCC2)C1=O)NC1CCCCCCC1	5%	14%	10%	x	0%	-4%
O=C(CN1CCN(c2cccc(C(F)(F)F)c2)CC1)Nc1cccc(C(F)(F)F)c1	10%	-25%	11%	0%	-17%	x
COc1cccc(S(=O)(=O)NCc2ccc(C(=O)N3CCN(c4ccccc4OC)CC3)cc2)c1	7.4µM*	u	x	-5%	x	x
Cc1ccc(Cl)cc1Nc1nc(-c2sc(NC(=O)c3ccccc3)nc2C)cs1	2.1µM*	2.6µM*	x	21%	x	x
Cc1ccc(N2Cc3ccccc3OC(C)C2=O)cc1 (stereo not given)	x	9.3µM*	10%	-3%	-7%	i
CCn1c(C)c(C)c2cc(C(=O)NCCN3CCCCCC3)ccc21	0%	u	13µM*	-1%	x	x
